Measured values published in ChEMBL document CHEMBL4513216, “Probing the Open Global Health Chemical Diversity Library for Multistage-Active Starting Points for Next-Generation Antimalarials” (ACS Infect Dis, 2020).
In all, about 69,000 compounds went through this assay and about 8,600 (12%) showed an effect of 50% or more. What follows is part of a selection rich in strong results, with near analogues and random picks from the rest.

Tested on: Plasmodium berghei
Experiment: Screen against P. berghei liver stage (PbLuc), transformed with Luciferase, at 10uM
Format: functional, HepG2
Conditions: tested at 10 uM

| Compound | INHIBITION |
| --- | --- |
| CNC(=O)C1(Cc2cc(C(C)C)no2)CCN(Cc2cccnc2)C1 (configuration not stated) | 13.125% |
| Cn1cc(-c2cnc(N3CCCC3)nc2)cc1C(=O)N1CCOCC1 | -18.4% |
| CSCc1noc(CNC(=O)C2CCN(C(=O)C3CCC3)CC2)n1 | 16.7% |
| O=C(Cc1ccccc1)N1CCC2(CC1)COCCN2CC1CC1 | 6.6% |
| O=C(C1CC1)N1CCN2C[C@@H](CO)[C@H](c3ccccc3)[C@H]2C1 | 49.5% |
| O=C1CSC(c2ccsc2)c2c(n(C3CCOCC3)[nH]c2=O)N1 (configuration not stated) | 67.1% |
| COCCCN(Cc1ccc(F)cc1Cl)C1CCS(=O)(=O)C1 (configuration not stated) | 34.9% |
| O=c1[nH]c(COc2ccc(Cl)cc2)nc2c1CCNC2 | -9.66% |
| Cc1ncsc1CCN(C)C(=O)C(c1cccnc1)N1CCOCC1 (configuration not stated) | 0.266% |
| O=C(NCCCO)NCCc1cc(F)ccc1F | 22.6% |
| CCO[C@@H]1CC[C@H]2[C@H]1OCCN2S(=O)(=O)C1CC1 | 2.59% |
| COc1cccc(-c2cc(C(=O)NCCn3nc(C)nc3C)[nH]n2)c1 | -13.6% |
| COc1cc(C(=O)Nc2nc(C)no2)ccc1OC1CCCC1 | 29.7% |
| Cn1nnc2c1CCN(S(C)(=O)=O)C2COCC1CC1 (configuration not stated) | 57.1% |
| COCCO[C@@H]1CCN(C(=O)c2ccnnc2)[C@H]1Cc1cnn(C)c1 | 53.4% |
| O=C(CC1CC1)N[C@@H]1CN(Cc2nccs2)C[C@@H]2CCCO[C@@H]21 | 29% |
| OC[C@H]1CN(C2Cc3ccccc3C2)C[C@H]1CN1CCC(O)CC1 | 29.4% |
| CCS(=O)(=O)NCC(=O)N(C1CC1)C1Cc2ccccc2C1 | 7.39% |
| Cc1nc2c(c(N(C)C)n1)CCN(C(=O)CN1CCC(O)CC1)C2 | 45.3% |
| Cn1ccnc1CN1CCC2(CC1)CN(Cc1cccnc1)C(=O)CO2 | 57.4% |
| Cc1cc(CN2CCN(C(=O)NCc3cccs3)CC2)no1 | -43.5% |
| CCNC(=O)c1ccc(CNCc2c(C)nn(C)c2N(C)C)cc1 | 58.8% |
| Cc1nc[nH]c1C(=O)N1CCC2(CN(C)C(=O)O2)C1 (configuration not stated) | -11.2% |
| CC(C(=O)NCCOc1ccc2c(c1)CCC2)n1cncn1 (configuration not stated) | -81.3% |
| Cc1nccc(NCc2cncc3c2CCN(CC2CC2)C3)n1 | 84.7% |
| CCSCc1ccc(C(=O)N2CCCN(CC)CC2)cc1 | 47% |

| Compound | INHIBITION |
| --- | --- |
| COc1c(C2CCCN2CC(=O)Nc2nc(C)cs2)c(C)nn1C (configuration not stated) | 31.9% |
| Nc1cc(-c2cc(C(=O)O)ccc2Cl)c2cc[nH]c2n1 | 15.2% |
| c1coc(-c2noc(CN3CCc4cncnc4C3)n2)c1 | 26.43% |
| COCCN(Cc1ccc(F)cc1Cl)C(=O)c1csnn1 | 39.5% |
| Cc1cccc(-c2ccc(C(=O)NCCN3CCOCC3)c(=O)[nH]2)c1 | 68.6% |
| Cn1cccc1C(=O)NC[C@]12COC[C@H]1CN(Cc1nccs1)C2 | -30.6% |
| CC(NC(=O)NCCCn1cccn1)c1ccc2c(c1)OCCCO2 (configuration not stated) | -6.7% |
| O=C(Cc1cn2ccccc2n1)N1CCCC(n2ccnc2)C1 (configuration not stated) | -43.6% |
| COc1ccc(Cn2cc(C(=O)N(C)CCN(C)C)nn2)cc1 | 28.5% |
| CCNc1ccnc(NC2CCN(S(C)(=O)=O)CC2)n1 | 72.3% |
| c1ccc2oc(N3CCCC3Cn3cncn3)nc2c1 (configuration not stated) | -41.1% |
| O=C(c1ccc(F)cc1)N1CC[C@H]2[C@H]1CCN2CC1CC1 | -12.2% |
| COc1ccccc1/C=C/CNCC1CCc2nncn2C1 (configuration not stated) | 38% |
| O=C(O)c1ccnc(SCC(=O)c2ccccc2)c1 | 9.55% |
| NC(=O)c1ccc(CN2CCCC(O)C2)cc1 (configuration not stated) | -6.32% |
| Cc1nn2c(N3CCC(O)C3)cc(-c3ccccc3)nc2c1C (configuration not stated) | 38.5% |
| Cc1nc(NC(=O)C(C)N(C)Cc2ccc3c(c2)OCO3)sc1C (configuration not stated) | 46.3% |
| O=C(c1ccco1)N1CCCC2(CCN(c3nncs3)C2)C1 (configuration not stated) | 56.6% |
| N#Cc1c(F)cccc1Nc1cnn(CC(=O)N2CCOCC2)c1 | 19.2% |
| O=C(c1sccc1-n1cnnn1)N1CCCCC1 | 17.4% |
| CS(=O)(=O)N1CCCC12CCCN(S(=O)(=O)c1cccc(F)c1)C2 (configuration not stated) | -2.35% |
| CCc1noc(C(C)N2CCC(N3CCCC3)CC2)n1 (configuration not stated) | 50.4% |
| Cc1nnc2n1CCN(CCOc1cccc(C#N)c1)C2 | 44.1% |
| Cc1nn(C)cc1-c1cc(C(F)F)nc2sc(C(N)=O)c(N)c12 | 1.86% |
| Cc1nc(C)c(CNCC2(COc3cccnc3)C[C@@H](O)[C@@H](O)C2)s1 (some centres not stated) | 33.6% |
| O=C1NCCN(CC2CC2)C12CCN(Cc1ccccc1)CC2 | 47.4% |

| Compound | INHIBITION |
| --- | --- |
| Cc1ccc(C(=O)N2CCCS2(=O)=O)cc1Cl | 21.1% |
| CCc1nnsc1C(=O)N1CCCN(Cc2ccc(F)cc2)CC1 | -0.219% |
| Cc1ccc(C(=O)NCCC2CCN(C)CC2)cc1N(C)S(C)(=O)=O | 42.1% |
| Cc1cnc(N)nc1NCCSCc1[nH]cnc1C | 39.1% |
| CSc1ccccc1CN1C[C@@H]2CC[C@H]1CN(Cc1[nH]cnc1C)C2 | 60.3% |
| CCc1ccccc1OCCCN(C)C(=O)C1CCCN1C(N)=O (configuration not stated) | -40.4% |
| CN(Cc1ccco1)C[C@@H]1OC[C@H]2CN(Cc3nccs3)CC[C@H]21 | -46.8% |
| CCOCCN1CCN(Cc2cccc(C(=O)N(C)C)c2)CC1C (configuration not stated) | -9.37% |
| Cn1cc(C[C@H]2[C@H](O)CCN2Cc2ccc(F)cc2)cn1 | 57.9% |
| COCCN(Cc1nccs1)c1nc2c(s1)c(C)nn2C | 22% |
| CC(=O)N1CCN(C(=O)Nc2ccc(Cl)cc2)[C@H]2CS(=O)(=O)C[C@H]21 | 12.6% |
| CN1CCOC(CNCC(=O)NCCc2ccc(F)cc2)C1 (configuration not stated) | -2.27% |
| Cn1ccc2c(ccn2CC(=O)Nc2ccc(Br)cc2)c1=O | 63.5% |
| C[C@@H]1C[C@H]2CN(S(=O)(=O)c3ccc(F)cc3)C[C@H]2O1 | 24.8% |
| CCc1nc(C2CCCN(C(=O)c3ccncc3)C2)no1 (configuration not stated) | -61.4% |
| Cn1cc(NC(=O)NCc2ccsc2)ccc1=O | 16.1% |
| CNC(=O)CN1CCCC12CCN(Cc1c[nH]cn1)CC2 | 19.5% |
| Cc1cnn(CCNCC(O)c2ccc(S(C)(=O)=O)cc2)c1 (configuration not stated) | 12.6% |
| CSc1nnc(CC2CCN(C(=O)Cc3ccncc3)CC2)n1C | 64.7% |
| CCN1C(=O)CCC12CCCN(Cc1nccs1)CC2 (configuration not stated) | 59.7% |
| CSCC(=O)N1CCc2c(cnc(C)c2-c2noc(-c3ccco3)n2)C1 | 33% |
| COCCC(Cc1cccc(Br)c1)C(N)=O (configuration not stated) | 25.3% |
| Cc1cnn(C2CCCN(C(=O)Cc3c(C)nn(C)c3C)C2)c1 (configuration not stated) | 53.9% |
| COc1ccc(CN2CCC(c3nccnc3-n3ccnc3)CC2)cc1 | 35.2% |
| N#Cc1nc(COc2ccc3c(c2)OCO3)oc1NC1CCCCC1 | 72.1% |
| CC[C@H](C)[C@H](N)C(=O)N1CC(=O)c2sc(NC3CCCCC3)nc2C1 | 35.2% |

| Compound | INHIBITION |
| --- | --- |
| Cc1cc(C)n(CC2CN(CC(=O)Nc3cccnc3)CCO2)n1 (configuration not stated) | -14.3% |
| CC(C)NCc1cc2n(n1)CCN(C1CCCCC1)C2 | 14.9% |
| COCC(=O)N1CCc2nc(C)nc(NC(C)C)c2CC1 | 35.8% |
| O=C(Cc1c(F)cccc1Cl)N1CCC(Nc2cccnn2)CC1 | -8.225% |
| Cc1cc(C(=O)N2CCCC(C)C2)ccc1NCC(=O)N1CCOCC1 (configuration not stated) | -47.6% |
| Cn1cnc2c1CCN(Cc1csc(-c3ccco3)n1)C2 | 5.8% |
| COc1c(C2CCCN2C(=O)c2ccc(C#N)cc2)c(C)nn1C (configuration not stated) | 7.67% |
| COc1ccc(-c2nc3c([nH]2)CCNC3C(=O)O)c2ccccc12 (configuration not stated) | 55.4% |
| O=C(c1cnc2c(cnn2C2CCCC2)c1)N1CCCSCC1 | 36.1% |
| CC(=O)N1CCC(NC(=O)NCc2ncc(-c3ccccc3)o2)CC1 | 47.1% |
| O=C(O)c1ncccc1OCC(F)(F)F | 59.1% |
| COC[C@]1(O)CCN(Cc2cnc(N(C)C)nc2)CC1(C)C | -28.9% |
| CC(C)(C)c1ccc(OCc2nc3c(c(=O)[nH]2)CCNC3)cc1 | -13.3% |
| CC(=O)c1ccc(NCc2cc3n(n2)CCCN(S(C)(=O)=O)C3)nc1 | 50.3% |
| CC(C)Oc1ncccc1CNC(=O)N1CCCC1c1ccsc1 (configuration not stated) | 31.2% |
| O=C(CNCC1CCCN1c1cccnn1)NCCc1cccs1 (configuration not stated) | 28% |
| CCN(Cc1cnn(C)c1)C[C@H]1CC[C@@H](Cc2cccc(CN)c2)O1 | 15.1% |
| Cc1nc(CN2C(=O)CC[C@@H]3[C@H]2CCN3C(=O)NC2CC2)cs1 | 38.7% |
| CC(C)CNC(=O)NC(=O)CNc1ccccc1SCC(C)C#N (configuration not stated) | -7.9% |
| CCOCCC(=O)N1CCc2cccc(S(=O)(=O)N3CCOCC3)c2C1 | 53.9% |
| O=C(NCCc1cccs1)N1CCCC2(CCC(=O)N(C3CC3)C2)C1 (configuration not stated) | 9.87% |
| CN(CCc1nc2cc(Cl)ccc2[nH]1)C(=O)c1ncn[nH]1 | 16.5% |
| CCN(CC1CN(CC2CCC2)CCO1)c1cccnn1 (configuration not stated) | 62.8% |
| CCN1CCCC(CNC(=O)CCc2ccc(OC)c(F)c2)C1 (configuration not stated) | 11.5% |
